# In PubChem BioAssay (NCATS):
# Where “and” joins values, the source holds several entries; their conditions need not be identical. Identical values can stand only once. Records with an inconclusive call do not appear. Where a call stands in place of a potency, no number is given. Calls of active or inactive are those of the source. Unless noted, calls follow the shape of the dose curve; as a rule, active = well fitted curve in the direction sought with a large enough effect; inconclusive = small, poorly fitted or top-dose-only effect, or another doubt; inactive = no such curve, though single readings can be large; an effect the other way counts as inactive or inconclusive.
# Tests used:
# [1] = Cell Viability - Jurkat (AID 426;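 active = dose-dependent loss of cell ATP signal giving a full or clear fitted curve, ranked by lower potency value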; also: potency is read from the fitted curve at half-maximal effect); details: qHTS
# Outline: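 Jurkat (clone E6-1, human T-cell leukemia) cells, 5000/well in complete medium, were exposed to compound for 40 hr at 37 °C. Viability was read as intracellular ATP by CellTiter-Glo luminescence; AC50 came from Hill fits of concentration-response data.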
# [2] = Cell Viability - H-4-II-E (AID 543); details: H-4-II-E rat hepatoma viability; series mostly up to 92.2 µM; also: nearly all actives have a fitted effect of over 35% in size; also: potency is read from the fitted curve at half-maximal effect
# Outline: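 Rat hepatoma H-4-II-E cells (1500/well) were plated, incubated 5 hr at 37 °C, then exposed to compounds for 40 hr at 37 °C. Cellular ATP was read by CellTiter-Glo luminescence; AC50 came from Hill-equation fits of concentration-response data.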
# [3] = MultiTox-Fluor Cytotoxicity Assay - LYMP1-001 - Live Cells (AID 947); details: LYMP1-001 lymphoblastoid cells, live-cell protease fluorescence viability; series mostly up to 92.2 µM
# [4] = Cell Viability - LYMP2-004 (AID 966); details: LYMP2-004 lymphoblastoid cell viability, qHTS; series mostly up to 92.2 µM; also: nearly all actives have a fitted effect of over 65% in size; also: potency is read from the fitted curve at half-maximal effect
# Outline: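 Human lymphoblastoid cells (2500/well) in complete medium were treated with compounds for 24 hr at 37 C, then intracellular ATP was measured by CellTiter-Glo luminescence. AC50 values came from Hill-equation fits of concentration-response data.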
# [5] = Cell Viability - LYMP2-014 (AID 983); details: LYMP2-014 lymphoblastoid cells, viability qHTS; series mostly up to 92.2 µM; also: nearly all actives have a fitted effect of over 50% in size; also: potency is read from the fitted curve at half-maximal effect
# Outline: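 Human lymphoblastoid cells (2500/well) were pre-incubated 5 hr at 37 C, then exposed to compounds in complete medium for 24 hr at 37 C. Intracellular ATP was read by CellTiter-Glo luminescence after 30 min at room temperature; AC50 from Hill fits.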
# [6] = Cell Viability - LYMP2-016 (AID 984); details: LYMP2-016 lymphoblastoid cell viability, qHTS; series mostly up to 92.2 µM; also: nearly all actives have a fitted effect of over 55% in size; also: potency is read from the fitted curve at half-maximal effect
# Outline: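 Concentration-dependent ATP depletion measured in LYMP2-016 lymphoblastoid cells, 24 h, 37 C; luciferase-based luminescent detection; Hill-equation AC50.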
# [7] = Cell Viability - LYMP2-018 (AID 985); details: LYMP2-018 lymphoblastoid cells, viability (qHTS); series mostly up to 92.2 µM;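 also: compound exposure lasted 24 hr at 37 °C; nearly all actives have a fitted effect of over 50% in size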; also: potency is read from the fitted curve at half-maximal effect
# Outline: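 Human lymphoblastoid cells (2500/well) were pre-incubated 5 hr at 37 C, then exposed to compounds for 24 hr at 37 C in complete medium. Viability was read as intracellular ATP by CellTiter-Glo luminescence; AC50 values came from Hill-equation fits.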
# [8] = qHTS assay for small molecule antagonists of peroxisome proliferator-activated receptor delta signaling (AID 588535); details: HEK293T PPARd-UAS-bla, beta-lactamase FRET ratio, 18 h; 460 nm channel;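 also: cells co-treated with a PPAR-delta agonist as stimulator during compound exposure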
# Outline: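 GeneBLAzer PPAR-delta-UAS-bla HEK293T cells in medium with 2% charcoal/dextran FBS were preincubated 5 hrs at 37 C, then given compounds, incubated 18 hrs at 37 C, and read by CCF4 beta-lactamase fluorescence; IC50 from Hill fits.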
# [9] = Cell Viability - NIH 3T3 (AID 541); details: NIH 3T3 cell viability, qHTS; activity change, negative = cytotoxicity: at 92.2 µM (top of the series); also: nearly all actives have a fitted effect of over 25% in size
# Outline: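 NIH 3T3 mouse embryo fibroblasts (1000 cells/well) were plated in complete medium and treated with compound for 40 hr at 37 °C. Viability was read as intracellular ATP by CellTiter-Glo luminescence; AC50 values came from Hill-equation fits of concentration-response data.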
# [10] = Cell Viability - LYMP1-003 - Assay at 40 hr (AID 964); details: LYMP1-003 lymphoblastoid viability; series mostly up to 92.2 µM; also: nearly all actives have a fitted effect of over 60% in size; also: potency is read from the fitted curve at half-maximal effect
# Outline: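 Human lymphoblastoid LYMP1-003 cells, 2500/well in complete medium, rested 5 hr at 37 C, then exposed to compounds for 40 hr at 37 C. Viability read as intracellular ATP by CellTiter-Glo luminescence; AC50 from Hill fits of concentration-response data.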
# [11] = Cell Viability - LYMP2-021 (AID 974); details: LYMP2-021 lymphoblastoid cells viability; series mostly up to 92.2 µM;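 also: compound exposure lasts 24 hours at 37 °C; nearly all actives have a fitted effect of over 55% in size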
# Outline: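 Human lymphoblastoid cells (2500/well) were preincubated 5 hr at 37 C, then exposed to compounds for 24 hr at 37 C in complete medium. Intracellular ATP was read by CellTiter-Glo luminescence; AC50 came from Hill-equation fits of concentration-response data.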
# [12] = Cell Viability - LYMP2-025 (AID 976); details: LYMP2-025 lymphoblastoid cell viability; series mostly up to 92.2 µM
# Outline: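 Human lymphoblastoid LYMP2-025 cells (2500/well) were pre-incubated 5 hr at 37 C, then treated with compounds for 24 hr at 37 C in complete medium. Viability was read as intracellular ATP by CellTiter-Glo luminescence; AC50 from Hill fits.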
# [13] = Cell Viability - LYMP2-007 (AID 979); details: LYMP2-007 lymphoblastoid cell viability; series mostly up to 92.2 µM;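 also: cells exposed to compound for 24 h before reading; nearly all actives have a fitted effect of over 60% in size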; also: potency is read from the fitted curve at half-maximal effect
# Outline: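 Human lymphoblastoid cells (2500/well) were plated in complete medium, incubated 5 hr at 37 C, then exposed to compounds for 24 hr at 37 C. Intracellular ATP was read by CellTiter-Glo luminescence after 30 min at room temperature; AC50 from Hill fits.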
# [14] = target: Bile acid receptor (Homo sapiens) (UniProt Q96RI1); assay: qHTS assay for small molecule antagonists of farnesoid X receptor signaling (AID 588526; calls by dose curve); details: HEK293T FXR-UAS-bla, beta-lactamase ratio, antagonist mode; series mostly up to 76.7 µM
# Outline: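 Concentration-response titrations were fitted to the Hill equation for half-maximal inhibition and maximal response, with data normalised to 50 uM chenodeoxycholic acid and DMSO control wells. Cells: FXR-UAS-bla HEK293T, dialyzed FBS.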
# [15] = target: Peroxisome proliferator-activated receptor gamma (Homo sapiens) (UniProt P37231); assay: qHTS assay for small molecule antagonists of peroxisome proliferator-activated receptor gamma signaling (AID 588537; active = well fitted inhibition curve with a large enough effect in the signal ratio, with a control signal flat, not every such curve was filed as active; the % refers to the signal ratio;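 also: reporter cells co-stimulated with 50 nM rosiglitazone agonist during compound treatment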); details: HEK293 PPARg-UAS-bla, beta-lactamase ratio, antagonist mode; series mostly up to 76.8 µM
# Outline: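 PPAR-gamma-UAS-bla HEK293 cells (3000/well, 1% charcoal/dextran-stripped FBS) were preincubated 6-6.5 h at 37 C, given titrated compounds, then stimulated with 50 nM rosiglitazone for 16 h. Beta-lactamase activity was read with CCF4 dye; IC50 came from Hill fits.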
# [16] = target: Retinoic acid receptor RXR-alpha (Homo sapiens) (UniProt P19793); assay: qHTS assay for small molecule antagonists of retinoid X receptor alpha signaling (AID 588546; active = well fitted inhibition curve with a large enough effect in the signal ratio, with a control signal flat, not every such curve was filed as active; the % refers to the signal ratio;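 also: cells stimulated with 9-cis-retinoic acid as agonist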); details: HEK293T RXRa-UAS-bla, beta-lactamase ratio, antagonist mode
# Outline: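 Beta-lactamase reporter inhibition, read as CCF4 fluorescence ratio (ex 405, em 460/530 nm) after 2 h at RT. HEK293T UAS-bla cells, 2500/well, were stimulated with 9-cis-RA at 500 or 100 nM final alongside test compound for 18 h at 37 C.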
# [17] = target: Thyroid hormone receptor beta (Homo sapiens) (UniProt P10828); assay: qHTS assay for small molecule antagonists of thyroid hormone receptor beta signaling (AID 588547; active = well fitted inhibition curve with a large enough effect in the signal ratio, with a control signal flat, not every such curve was filed as active; the % refers to the signal ratio;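 also: cells stimulated with 0.4 nM T3 agonist during compound exposure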); details: TR-UAS-bla HEK293, beta-lactamase ratio, antagonist mode, 18 h
# Outline: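 TR-UAS-bla GripTite HEK293 cells in 2% charcoal/dextran FBS medium were preincubated 4 h at 37 C, given compound (0.59 nM to 92 uM) plus 0.4 nM T3 (final) for 18 h, then CCF4 for 2 h at RT; Hill fit gave IC50.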
# [18] = qHTS assay for small molecule activators of the p53 signaling pathway (AID 651743; active = well fitted activation curve with a large enough effect in the signal ratio, not every such curve was filed as active; the % refers to the signal ratio); details: HCT-116 p53RE-bla, beta-lactamase FRET ratio, 16 h; activation: stronger effect = higher value
# Outline: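 p53RE-bla HCT-116 cells with a stably integrated beta-lactamase reporter under p53 response elements were plated, rested 5 hours at 37 C/5% CO2, then exposed to compounds in DMSO for 16 hours at 37 C. LiveBLAzer B/G FRET substrate was read after 2 hours at room temperature.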
# [19] = target: Vitamin D3 receptor (Homo sapiens) (UniProt P11473); assay: qHTS assay for small molecule antagonists of vitamin D receptor signaling (AID 588541; calls by dose curve;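 also: receptor activated by calcitriol during compound treatment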); details: HEK293T VDR-UAS-bla, beta-lactamase ratio, antagonist mode; series mostly up to 76.7 µM
# Outline: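 VDR-UAS-bla HEK293T cells (2000/well, 2% charcoal-stripped FBS) were treated with titrated compounds plus 1-alpha,25-dihydroxyvitamin D3 (50 nM or 3 nM final) for 16 h at 37 C. CCF4 beta-lactamase fluorescence was read; Hill fits gave IC50.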
# [20] = target: Mitogen-activated protein kinase 10 (Mus musculus) (UniProt Q61831); assay: JNK3 AlphaScreen Assay (AID 530; active = well fitted curve in either direction with a large enough effect, not every such curve was filed as active;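 also: kinase came from lysate of stimulated human HepG2 cells; signal reports phosphorylation of biotinylated GST-cJun 1-79 at Ser73 with 10 µM ATP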); details: JNK3 lysate, c-Jun phosphorylation; series mostly up to 11.4 µM
# Outline: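 JNK3 came from HepG2 lysates pre-activated with IL-1beta and TNF-alpha and phosphorylated biotinylated GST-cJun (1-79) at 10 uM ATP, pH 7.6, room temperature. Compounds were titrated. AlphaScreen signal used anti-phospho-cJun (Ser73) antibody.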
# Sequence of Retinoic acid receptor RXR-alpha (Homo sapiens) (P19793 whole entry, looked up): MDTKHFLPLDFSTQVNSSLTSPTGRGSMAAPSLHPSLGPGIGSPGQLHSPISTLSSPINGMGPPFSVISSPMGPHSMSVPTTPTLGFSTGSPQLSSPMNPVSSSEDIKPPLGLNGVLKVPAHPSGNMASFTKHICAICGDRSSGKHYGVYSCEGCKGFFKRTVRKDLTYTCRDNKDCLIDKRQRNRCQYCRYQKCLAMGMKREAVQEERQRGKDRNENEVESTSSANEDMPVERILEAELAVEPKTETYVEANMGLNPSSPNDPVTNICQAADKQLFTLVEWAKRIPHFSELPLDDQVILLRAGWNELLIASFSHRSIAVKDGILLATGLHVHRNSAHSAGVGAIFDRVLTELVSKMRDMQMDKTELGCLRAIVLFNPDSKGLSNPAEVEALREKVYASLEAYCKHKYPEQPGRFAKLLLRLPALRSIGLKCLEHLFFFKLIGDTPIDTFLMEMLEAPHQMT
# Sequence of Bile acid receptor (Homo sapiens) (Q96RI1 whole entry, looked up): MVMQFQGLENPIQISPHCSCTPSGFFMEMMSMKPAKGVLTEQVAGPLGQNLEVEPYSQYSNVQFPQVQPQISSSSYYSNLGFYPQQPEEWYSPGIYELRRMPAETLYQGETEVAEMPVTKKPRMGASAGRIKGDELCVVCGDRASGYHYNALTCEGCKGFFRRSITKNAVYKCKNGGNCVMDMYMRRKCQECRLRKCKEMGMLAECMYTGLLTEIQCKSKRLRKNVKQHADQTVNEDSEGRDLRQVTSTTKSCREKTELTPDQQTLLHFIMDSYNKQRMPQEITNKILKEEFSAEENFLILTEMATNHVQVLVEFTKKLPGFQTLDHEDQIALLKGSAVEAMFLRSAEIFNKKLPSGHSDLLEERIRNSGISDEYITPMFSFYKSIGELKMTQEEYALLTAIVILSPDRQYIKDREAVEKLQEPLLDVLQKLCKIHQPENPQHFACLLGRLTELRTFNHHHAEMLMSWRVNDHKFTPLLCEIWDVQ
# Sequence of Thyroid hormone receptor beta (Homo sapiens) (P10828 whole entry, looked up): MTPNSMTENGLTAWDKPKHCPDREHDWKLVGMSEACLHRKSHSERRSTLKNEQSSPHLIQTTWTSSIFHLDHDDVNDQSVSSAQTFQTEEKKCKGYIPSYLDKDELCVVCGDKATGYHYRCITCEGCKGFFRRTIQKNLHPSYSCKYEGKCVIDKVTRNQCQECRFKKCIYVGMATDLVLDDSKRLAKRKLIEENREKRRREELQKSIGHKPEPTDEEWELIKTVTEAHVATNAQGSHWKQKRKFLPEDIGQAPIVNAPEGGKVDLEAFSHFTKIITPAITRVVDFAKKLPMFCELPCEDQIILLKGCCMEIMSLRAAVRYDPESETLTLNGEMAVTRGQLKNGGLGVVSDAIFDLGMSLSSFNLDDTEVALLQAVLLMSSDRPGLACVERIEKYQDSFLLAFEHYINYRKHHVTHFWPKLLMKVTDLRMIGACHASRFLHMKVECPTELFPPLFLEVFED
# Sequence of Peroxisome proliferator-activated receptor gamma (Homo sapiens) (P37231 whole entry, looked up): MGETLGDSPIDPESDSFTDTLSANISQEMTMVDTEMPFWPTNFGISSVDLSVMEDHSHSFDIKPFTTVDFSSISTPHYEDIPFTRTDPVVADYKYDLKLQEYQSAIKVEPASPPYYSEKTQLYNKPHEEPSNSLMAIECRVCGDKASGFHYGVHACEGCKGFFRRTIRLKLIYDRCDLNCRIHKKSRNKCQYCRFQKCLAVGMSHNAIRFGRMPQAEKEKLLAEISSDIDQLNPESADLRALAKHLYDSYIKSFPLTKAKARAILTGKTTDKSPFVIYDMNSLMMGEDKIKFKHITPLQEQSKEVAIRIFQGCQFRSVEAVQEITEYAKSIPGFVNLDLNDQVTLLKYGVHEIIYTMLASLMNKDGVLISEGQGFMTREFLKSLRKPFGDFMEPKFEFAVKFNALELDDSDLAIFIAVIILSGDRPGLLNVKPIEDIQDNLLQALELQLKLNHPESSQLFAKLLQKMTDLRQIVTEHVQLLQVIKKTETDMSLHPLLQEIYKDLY
# Sequence of Vitamin D3 receptor (Homo sapiens) (P11473 whole entry, looked up): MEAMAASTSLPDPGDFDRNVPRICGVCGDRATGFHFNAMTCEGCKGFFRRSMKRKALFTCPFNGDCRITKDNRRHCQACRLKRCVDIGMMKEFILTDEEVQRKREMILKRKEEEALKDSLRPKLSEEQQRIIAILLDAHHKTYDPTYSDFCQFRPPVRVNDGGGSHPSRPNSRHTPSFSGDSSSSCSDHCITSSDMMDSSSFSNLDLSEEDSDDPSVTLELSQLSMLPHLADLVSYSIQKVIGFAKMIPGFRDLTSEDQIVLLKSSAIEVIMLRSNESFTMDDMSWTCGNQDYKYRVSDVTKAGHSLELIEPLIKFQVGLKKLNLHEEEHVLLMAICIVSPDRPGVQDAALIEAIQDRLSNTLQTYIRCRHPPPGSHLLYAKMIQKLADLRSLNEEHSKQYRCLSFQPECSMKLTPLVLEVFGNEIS
Compound,Potency [1],Potency [2],Potency [3],Potency [4],Potency [5],Potency [6],Potency [7],max response [8],"activity change, negative = cytotoxicity [9]",Potency [10],Potency [11],Potency [12],Potency [13],Potency [14],Potency [15],max response [16],activity change % (negative = inhibition) [17],activation [18],Potency [19],Potency [20]
CCCCNCC,> 92 µM (inactive),inactive,inactive,inactive,inactive,inactive,inactive,-21.4%,–,–,–,–,–,–,–,–,–,–,–,–
CN(C)c1ccc(Cc2ccc(N(C)C)cc2)cc1,> 92 µM (inactive),–,inactive,inactive,–,–,inactive,11.4% and 3.82%,-18.8% (inactive),inactive,inactive,inactive,inactive,inactive,inactive,1.04% (inactive) and -36.9% (inactive),–,–,–,–
Nc1ccc(N=Nc2ccccc2)c(N)c1,> 92 µM (inactive),inactive,inactive,inactive,–,inactive,–,–,–,inactive,inactive,inactive,–,–,inactive,-15% (inactive),1.36% (inactive),-4.52% (inactive),–,–
Brc1ccc(-c2ccccc2)cc1,> 92 µM (inactive),inactive,–,inactive,inactive,–,–,–,–,inactive,–,inactive,inactive,–,–,–,–,–,inactive,–
Cc1c(N)cccc1Cl,> 92 µM (inactive),inactive,inactive,–,–,inactive,inactive,-10%,-0.783% (inactive),–,–,inactive,inactive,inactive,–,1.61% (inactive),0.909% (inactive),-0.236% (inactive),–,–
C/C(Cl)=C/CCl,> 92 µM (inactive),–,inactive,inactive,inactive,inactive,inactive,5.39%,-23.5% (inactive),inactive,inactive,inactive,inactive,inactive,inactive,–,–,-4.9% (inactive),–,–
CC(=O)OCc1ccc2c(c1)OCO2,> 92 µM (inactive),inactive,inactive,–,–,inactive,inactive,–,–,–,inactive,inactive,inactive,inactive,–,24.9% (inactive),-11.5% (inactive),-2.61% (inactive),–,inactive
CC1=C(/C=C/C(C)=C/C=C/C(C)=C/C=O)C(C)(C)CCC1,21.5 µM (active),25.1 µM (active),–,39.8 µM (active),50.1 µM (active),50.1 µM (active),39.8 µM (active),–,–,50.1 µM (active),–,–,39.8 µM (active),–,–,-29.6% (inactive),–,–,inactive,inactive
CCNC(=S)NCC,> 92 µM (inactive),inactive,–,inactive,–,–,inactive,61.6%,–,inactive,inactive,inactive,inactive,–,inactive,–,–,-0.196% (inactive),–,inactive
